Experimental findings from PubChem BioAssay (NCATS) are described below.

Molecules are shown by their SMILES. Records with an inconclusive call do not appear. Where a call stands in place of a potency, no number is given. The source made the active and inactive calls. Calls follow the shape of the dose curve; as a rule, active = well fitted activation curve with a large enough effect; inconclusive = small, poorly fitted or top-dose-only effect; inactive = no such curve, though single readings can be large or run the other way.

A short description of the experiment: Validation screen for small molecules that induce genotoxicity in human embryonic kidney (HEK293T) cells expressing luciferase-tagged ELG1 (AID 493106). To be noted: luminescence; series mostly up to 46.1 µM. The text has this:
NIH Molecular Libraries Probe Production Network [MLPCN]
NIH Chemical Genomics Center [NCGC]
Assay Provider: Kyungjae Myung, NHGRI, NIH
Keywords: MLPCN, qHTS, NCGC, genotoxicity, cancer
Cancer cells divide rapidly compared to normal cells in the body. During cell division, cancer cells need to duplicate their genome by DNA replication. The failure of genome duplication leads to cancer cells' death. Therefore, inhibitors of DNA replication could specifically kill cancer cells. Based on this concept, many chemotherapeutic agents were developed and have been used to treat cancer patients. However, there are a limited number of agents available in the clinical setting, and some of those that do exist have low efficacy and severe side effects. Therefore, if we can find the compounds that effectively block DNA replication either by directly damaging DNA or by inhibiting other cellular mechanisms, the options for cancer treatment will be broadened. With this in mind, we developed a quantitative high-throughput ELG1-luciferase reporter gene assay. Since the level of human ELG1 protein is enhanced in response to genetic stresses, increases in luciferase activity can be used to identify compounds that cause genetic stress.
For genotoxicity screening, 2,000 cells in 5 uL/well were dispensed into white, solid-bottom 1536-well plates using a solenoid-based dispenser. Following transfer of 23 nL compound or DMSO vehicle by a pin tool, the plates were incubated 16 hr at 37 °C and 5% CO2. 5 ul ONE-Glo (Promega) was then added to each plate and following a 30 min incubation at room temperature, luciferase activity was quantified on a ViewLux CCD-based plate reader.
For `CCCCC[C@H](CC(=O)NO)C(=O)N[C@H](C(=O)N1CCC[C@H]1CO)C(C)C`, the Potency entry was “inactive”.

Turning to `Nc1ccc(N2C(=O)c3ccccc3C2=O)c(Cl)c1`, the Potency result is “inactive”.

For the compound `CCCC(=O)NCCc1c2n(c3ccc(OC)cc13)CCCc1ccccc1-2`, the Potency result was “inactive”.

For `N#CC(C#N)=C(N)/C(C#N)=C/c1ccc(O)cc1`, the Potency result was “inactive”.

`NC1CCN(O)C1=O` (stereo not given): the Potency result was “inactive”.

For `CN(C)C(=O)/N=N/C(=O)N(C)C`, the Potency entry is “inactive”.

In the case of `CCCC[C@@]1(C2CCCC2)Cc2cc(OCC(=O)O)c(Cl)c(Cl)c2C1=O`, the Potency result was “inactive”.

In the case of `COc1cc(/C=C(\C#N)C(=O)Nc2nnc(C(F)(F)F)s2)ccc1OCc1ccc(C(F)(F)F)cc1C(F)(F)F`, the Potency entry was “inactive”.

On to `CN(CC[C@@H](Oc1ccc(C(F)(F)F)cc1)c1ccccc1)CC(=O)O`, for which the Potency result is “inactive”.

On to `CN1C2CCC1CC(OC(c1ccccc1)c1ccccc1)C2` (stereo not given), for which the Potency result is “inactive”.

On to `C=CCN1CCc2c(cc(O)c(O)c2Cl)C(c2ccccc2)C1` (stereo not given), for which the Potency result is “inactive”.

Take `O=C(O)C1CCCNC1` (stereo not given): the Potency result was “inactive”.

Take `CC[n+]1c(/C=C/C=C2/N(C)c3ccccc3C2(C)C)sc2ccccc21`: the Potency result was “inactive”.

Regarding `O=c1[nH]c(=O)c2nc3ccccc3nc2[nH]1`, the Potency entry is “inactive”.

On to `CCCn1c(=O)c2[nH]c(-c3ccc(S(=O)(=O)O)cc3)nc2n(CCC)c1=O`, for which the Potency entry was “inactive”.

For the compound `CNCCNS(=O)(=O)c1cccc2cnccc12`, the Potency result was “inactive”.

Take `Nc1ccc(-c2nc3ccc(-c4nc5ccc(N)cc5[nH]4)cc3[nH]2)cc1`: the Potency entry is “inactive”.

Consider `NCCCCN`, for which the Potency entry was “inactive”.

With `CC#CCOC(=O)c1c(C)nc2sc3c(c2c1N)CCC(O)C3` (stereo not given), the Potency entry was “inactive”.

`C[C@H]1CC2C3CCC4=CC(=O)C=C[C@]4(C)[C@@]3(Cl)[C@@H](O)C[C@]2(C)[C@@]1(O)C(=O)CO` (stereo not given in full): the Potency entry is “inactive”.

As for `COC(=O)C1=C(C)NC(C)=C([N+](=O)[O-])C1c1ccccc1C(F)(F)F` (stereo not given), the Potency result was “inactive”.

Turning to `C[C@@H](NCCc1ccc(O)cc1)[C@@H](O)c1ccc(O)cc1`, the Potency result is “inactive”.

As for `CNc1ncnc2c1ncn2[C@H]1C[C@H](OP(=O)(O)O)[C@@H](COP(=O)(O)O)O1`, the Potency entry was “inactive”.

Regarding `COC1(C2=NCCN2)COc2ccccc2O1` (stereo not given), the Potency result was “inactive”.

For `OC[C@H]1O[C@@H](n2cnc3cncnc32)[C@H](O)[C@@H]1O`, the Potency entry was “inactive”.

`CCc1ccc2c(-c3cccc(Cl)c3)nc(=O)n(CC)c2n1`: the Potency entry was “inactive”.

For `O=C(O)C1=CCNCC1`, the Potency entry is “inactive”.

Take `C[N+](C)(C)CC=O`: the Potency entry is “inactive”.

`CSC(=N)N`: the Potency entry was “inactive”.

Take `Cn1c(=O)c2[nH]c(-c3ccc(S(=O)(=O)O)cc3)nc2n(C)c1=O`: the Potency result is “inactive”.

`OC1(c2ccc(Cl)cc2)CCN(Cc2c[nH]c3ccccc23)CC1`: the Potency entry is “inactive”.

For the compound `COC(=O)C(N)Cc1ccc(Cl)cc1` (stereo not given), the Potency entry was “inactive”.

Regarding `CC(C)NC[C@H](O)COc1cccc2ccccc12`, the Potency entry was “inactive”.

For the compound `CN1CC(O)C(O)C(O)C1CO` (stereo not given), the Potency entry was “inactive”.

With `O=C(O)C1=CCCNC1`, the Potency result is “inactive”.

As for `N[C@@H](Cc1ccc(F)cc1)C(=O)O`, the Potency result is “inactive”.

In the case of `CC1CCN=C(N)S1` (stereo not given), the Potency result was “inactive”.

Consider `O=c1ccn([C@@H]2O[C@H](COP(=O)(O)OP(=O)(O)O)[C@@H](O)[C@H]2O)c(=O)[nH]1`, for which the Potency entry is “inactive”.

Consider `N[C@H](C(=O)O)[C@H](O)C(=O)O`, for which the Potency entry was “inactive”.

Take `Nc1ncnc2c1nc(Br)n2C1OC2COP(=O)(O)O[C@@H]2C1O` (stereo not given in full): the Potency result was “inactive”.
